The results in this text go back to the supplement of paper PMC10105736.

A number with no mark means an inactive call.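 Rule for the calls: active = MAPPIT score above the 99th percentile of random reference set scores in the same batch; inactive = at or below it.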

What all share (assay): MAPPIT interaction score (arbitrary units); higher = stronger binary interaction signal, active = hit call of the paper
The target of one assay is Sms. To be noted: MAPPIT configuration: N-N; pair source set: Finley_Y2H.
The next assay has as its target Slh. The conditions noted are these: MAPPIT configuration: N-N; pair source set: Finley_Y2H.
For a further assay, the target named is SelR. The conditions noted are these: MAPPIT configuration: N-N; pair source set: Curagen_high_conf.
A further assay concerns the target Six4. The conditions noted are these: MAPPIT configuration: N-N; pair source set: Lit-BS-16.
The next assay deals with Sirt2. The conditions noted are these: MAPPIT configuration: N-N; pair source set: Finley_Y2H.
The target of the next assay is SmydA-8. The conditions noted are these: MAPPIT configuration: N-N; pair source set: screen_2.
A further assay addresses ScpX. To be noted: MAPPIT configuration: N-N; pair source set: Curagen_high_conf.
A further assay concerns the target Sfp84E. The conditions noted are these: pair source set: RRS.
A further assay deals with alc. The conditions noted are these: MAPPIT configuration: N-N; pair source set: Lit-BS-16.
The next assay deals with robl62A. To be noted: MAPPIT configuration: N-N; pair source set: RRS.
A further assay addresses Sce. The conditions noted are these: MAPPIT configuration: N-C; pair source set: Lit-BM-16.
Another assay deals with Snap29. The conditions noted are these: MAPPIT configuration: N-C; pair source set: Lit-BM-16.
Another assay addresses Shmt. The conditions noted are these: MAPPIT configuration: N-N; pair source set: Curagen_high_conf.
For a further assay, the target named is Sas10. The conditions noted are these: MAPPIT configuration: N-N; pair source set: Finley_Y2H.
The target of a further assay is grau. The conditions noted are these: MAPPIT configuration: N-N; pair source set: Lit-BM-16.
Substrate in assay [1]: SNCF
To be noted: MAPPIT configuration: N-N; pair source set: DPIM.

For the next assay, the target named is Sarm. The conditions noted are these: MAPPIT configuration: N-N; pair source set: Curagen_low_conf.
In a further assay the target is Smn. To be noted: MAPPIT configuration: N-C; pair source set: Lit-BM-16.
A further assay concerns the target Sid. To be noted: MAPPIT configuration: N-N; pair source set: Curagen_high_conf.
For another assay, the target named is Xbp1. To be noted: MAPPIT configuration: N-N; pair source set: Curagen_low_conf.
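Note: HEK293T cells with Epo stimulation, STAT-responsive firefly luciferase reporter, fold induction versus unstimulated cells divided by the larger fold induction of two negative controls lacking either bait or prey.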

B1: l(2)34Fc (protein)
chain: MFRLLVLAACLAISVHAYSDGAPKAACRDLTPQHGAKLQVTKPPYSISGPSHVRSDQKLTLTLGGDEFLGFMIQARDGQNRVVGQFQVVDSVHSQTLDCSGKDDTITHLSAQKGKPLTGITFDWIPPAGYKGNVKFMATVVQTGFVYWVGRVTKDIDVE
On to B1, for which the MAPPIT interaction score with Sms was 0.335.

B2: rux (protein)
chain: MSAPEEHKETPLEVIHEFINGVDDGTIRRDLGEDCILSFYSRNVRGAKAITGFLRNQLTMRYKHEGFEEAAQIEWGDELLLKARFGRSFDSERRRIYEEKERTGTTLHVRPESDDEEVNEKFSSTLITPPRPSSYNLNSLKYVEACGLLNKRNEHIYGGLDMGESCAVHLTLGYRSTFLPGGQVSGFEICLAVYDRGLTSLKRSTLIPPLCSISFARRASARCNPTTDDEEDTEEDSTPPTARRCVRRTLFTEENTQKEEDADFIPVVEQEQPAPQEQPAPQQAEETGEVVIPVDISTALKTTNFSSCTPRKRQQATNGNEVVRKRATGPRRMRF
As to B2, in the assay with Slh, the MAPPIT interaction score was -0.123.

B3: CG11899 (protein)
chain: MVINFAAGPAKLPEEVLKEVQENLVNCNGSGISVMEMSHRSSNYAKIHDATISDLRELLNVPSNYKILLMQGGGTGQFAAVALNLIGKTGTADYVITGSWSAKAAKEAAQYGTVNAVLPKLAKYTTVPRQETWKLDPNASYVYYCDNETVEGVEFDFVPEVPAGVPLVADMSSNFLSRPFDVSKFGVIYAGAQKNIGPAGTTVIIVRDDLIGKHLKITPSILNFEQMDKNNSLLNTPPTFGIYVMGLVFKWIKRNGGVAGMAKLAAAKSKLIYDTINQSNGFYYCPVDVNVRSRMNVPFRIGSASGDDALEKEFLSKAEAEGMIQLKGHRSVGGIRASLYNAVTLAETQQLANLMLAFYKNNKN
In the case of B3, in the assay with SelR, the MAPPIT interaction score was 0.998.

B4: CG30031 (protein)
chain: MLKFVILLSAVACALGGTVPEGLLPQLDGRIVGGSATTISSFPWQISLQRSGSHSCGGSIYSSNVIVTAAHCLQSVSASVLQIRAGSSYWSSGGVTFSVSSFKNHEGYNANTMVNDIAIIKINGALTFSSTIKAIGLASSNPANGAAASVSGWGTLSYGSSSIPSQLQYVNVNIVSQSQCASSTYGYGSQIRSTMICAAASGKDACQGDSGGPLVSGGVLVGVVSWGYGCAYSNYPGVYADVAALRSWVISNA
On to B4, for which the MAPPIT interaction score in the assay with Six4 is -0.185.

B5: Pgam5 (protein)
chain: MRKLTSFVCGTGAGLAAYYLQRLRDPQTVVQNSWTHSDKPVDPWALWDTNWDCREPRALVRPLRNSQPEEENRYNAELEKAKAKKARHIILVRHGEYLDVGDSDDTHHLTERGRKQAEFTGKRLCELGIKWDKVVASTMVRAQETSDIILKQIDFEKEKVVNCAFLREGAPIPPQPPVGHWKPEASQFLRDGSRIEAGFRRYFHRAYPDQEKESYTLIVGHGNVIRYFVCRALQFPAEGWLRININHASITWLTISPSGNVSIKYLGDSGFMPAELLTNRIPRDVKNVV
B5: the MAPPIT interaction score in the assay with Sirt2 is 0.996.

B6: Hsp67Bc (protein)
chain: MPDIPFVLNLDSPDSMYYGHDMFPNRMYRRLHSRQHHDLDLHTLGLIARMGAHAHHLVANKRNGELAALSRGGASNKQGNFEVHLDVGLFQPGELTVKLVNECIVVEGKHEEREDDHGHVSRHFVRRYPLPKEFDSDAIVSTLSEDGVLNITVPPLVSKEELKERIIPIKHVGPSDLFQNGNGHKEAGPAASASEPEAK
As to B6, the MAPPIT interaction score in the assay with SmydA-8 is -0.475.

B7: CG32486 (protein)
chain: MSVESSSSAVQQPPSSSNLPLLGDNQAVATTSSASSASSSSTSSSSSSVGGGNVVGVPLDTQGSGEPPAKKQLLDGGGGGATSSSGSSLLSSAAAASGMHEKLAHRISNALCCAVCLDLPKTAMYQCQMGHLMCAACFTHLLADGRLRDQIATCPNCRVEISKSTASRNLAVEKAASELPSECQFCNKEFPYKSLERHEQHECQERPTKCKYHRIGCQWRGPYHETNEHERNCLHPQKSGYEVMAALEAHDDRIKEEKKMFNTLIDLLSYEKIIFNDLQMKPYRTDEYVHKLFYETARFSAFNQQWVVKARINNSQRDPHQSNERTITYQLILKTKTSTPMSIHFFALKGPFSDMKVSTQIYKHEFTETSTESEYYVLPLPDGVGGSGSSECNRMLANKGINFRLLMFLLNK
For B7, the MAPPIT interaction score with ScpX is 4.53 (active).

B8: Adi1 (protein)
chain: MVQVWYMDTEETDQRLEHHRNPPAYLELDDLYQKTGVEYFKINADEYQSDNTLTELRAKRGYTYDDEITCSEKCLPDYANKLKAFFTEHLHTDEEIRLILEGSGYFDVRDNEDNWLRIKVVKGDLIIIPAGIYHRFTLDTNNFIRTRRYFVGEPVWAPHNRPADEMDCRKSYIKHQSENFVQFNKV
Turning to B8, the MAPPIT interaction score in the assay with Sfp84E (MAPPIT configuration: N-C) is 0.249; with Sfp84E (MAPPIT configuration: N-N), 0.123; with alc, 0.0614; with robl62A, 2.17.

B9: ord (protein)
chain: MYGETTLNKNHVIKFIKLKINNCLGCDEVEINFSKADNVHIIIYSLVTDMAKDLPAVTPVAQAILLLCSLTYPDSDSLETIPQLKIGKGSVSMSFKVYPVNKEEETEPESESDLDEGPSTSKQALERMVQRAERKAKEASTRNVHSKGIYVNVERRFDMYFALDTVSYYINGGKRQSCPLPEFHAKFFVRPQHSINLLRQLHEKCSGNWLKVIQSDGDGDAFKKFKDPDSPFETFVKLFESNPIKPNDMMGKLAKTCLHVNEAVRLTEREFILEVFNQVRHIFEYITAQEYTVWFLVPCLGDKDQLRSKTLEDFDLTKVRTSIRRAGDTSNIWWDHTDHNIKDILLVAFQLDLATHVNQSVLVISHLETLAEFSTMQYVTAFFMNDFYAKKNTEPKWICHRYLERIIDVALFLGVIVIIEYPSAFTLLQEGRHLIKCFQKENADSSRTSQWEIFEDVVKENESDLEFLKEAVGKVQQNV
Turning to B9, the MAPPIT interaction score with Sce is 2.19.

B10: Syx4 (protein)
chain: MGKDRLPELLQRSLSTNSSNSSSNGSLLLNVYSGTTEFIIGNTGGNNNSYSVVSQNSHSCSNNNSSTEPKDRSSSKMTQYGSNVDDILNPYTEIRQQLAQIAANLETMNRMAQTVNLRTFNENEMDELHNKNLRLGNQLMTRFNDFKANLPAENDYSLEARMKRTLFYGLHQTFINLWHKNELFLQNYETKVKKNLRLHTKIINSEASEQEIELLIENKTTKLFVDNFLQETEKERQTLREMMDRFNELRRLEKSIEEVHALFMRIQTLVMEQSEVIQRVEFHAQQATLHVDKGADELDQAEQHQKKARKKKIMLIVILAAVLLVLLLVGIYL
As for B10, in the assay with Snap29, the MAPPIT interaction score is 3.12.

B11: Pka-R2 (protein)
chain: MSSDSSRRIQVPEELKEVLLQFSISFLVEQPPDVIDYAVEYFTKLQSERPSVSHTDQSTDDQLSVNSQDADAEPPVMASSRRKSVFAEAYDPEADDDDDGATAVFPKTDEQRARLVESVKNVLLFRSLEKEQMNQVLDAMFERKVQPGDFIIRQGDDGDNFYVIESGVYKVYINDKHINTYNHTGLFGELALLYNMPRAATVQAETSGLLWAMDRQTFRRILLKSAFRKRKMYEELLNSVPMLKALQNYERMNLADALVSKSYDNGERIIKQGDAADGMYFIEEGTVSVRMDQDDAEVEISQLGKGQYFGELALVTHRPRAASVYATGGVVKLAFLDVKAFERLLGPCMDIMKRNIDDYESQLVKIFGSKNNITDTR
Regarding B11, the MAPPIT interaction score with Shmt is 0.452.

B12: CG7137 (protein)
chain: MKPFEVPPWEEGADIIEFEPVNPSGNGVAAKKKPKKKKPKKKKAAVPNENLNVNKAAEKFTYRQGRGPLAPPQDSSDDDYEDVEDGIRAMHKVKSGRIEKQRPPTQATKGGKKELKLKPELAQAALEAMEATSSTTPAANSLASKLQSELLGGRFRYINEQLYSTTSRKAEALFRKDSSAFEAYHAGYRQQVEKWPINPLNRIIKTIKKIPKTAIIGDFGCGEGKLAQSVPNKVYSMDLVAARSDIIACNITDTPLQARTLDVAVYCLSLMGTDLNEFFLEANRVLKLHGTVYIAEIQSRFQDVREFVRCLNACGFDLNKKDVAVNYFYFFQFKKMRHVPKNTKMKAFSLKPCLYRKR
Turning to B12, the MAPPIT interaction score in the assay with Sas10 is 0.356; with grau, 0.26.

B13: SmD2 (protein)
chain: MALVKPKSELTPEELARQEEEEFNTGPLSVLTQSVKNNTQVLINCRNNKKLLGRVKAFDRHCNMVLENVKEMWTELPRTGKGKKKVKPVNKDRFISKMFLRGDSVILVLRNPLATAAGK
For the molecule B13, in assay [1], the MAPPIT interaction score was 0.49.

B14: mRpL24 (protein)
chain: MRLTQYLASKLKNFSNLPKEYIERSKKQVYWQTPKEINYLPRTVERKRFRYTTNRSWTGQFRQQNMPGTVRRKVLVEPIEDWSFFRGDRIEVLVGKDKGKQGIVTQVIPERNWVIVEGLNWHYRKVGGEKEFPGIIIKSEAPLHVTKDIRLVDPSDLQGTDFEWRFTEEGEKVRVSLRSGRIIPIPETNNQTHDYKTPNAYIEREKDTPGAVVGEITFQPKLSTFEMDIMEEMGIKEERTPVKSYWY
Regarding B14, the MAPPIT interaction score with Sarm was 0.785.

B15: Gem2 (protein)
chain: MQHEPEDQTFQLQALEICEPDSSFDPQKPPESGEEYLMHMFYERKRCPAVVTKRSSKIRNNTGNTTLEMLDNPELPPFKCLLPTPEWRDEQVKSFQAARSQVLVLRKELANNNYDQSGEPPLTSDQEKWKEFCRNQQPLLSTLLHLTQNDLELLLEMLSKWLQDPNTTVDLLHDVWLARWLYATLVCLHLPLEPHVFSTLRYIARTCIHLRNQLKEDEVQRAAPYNLLLTLTVQVFAQNDFKDYI
Turning to B15, in the assay with Smn, the MAPPIT interaction score is 2.73.

B16: Pep (protein)
chain: MVSVKVNGNPQNRLVNNAKVNGNMAFRGNQNRNRNFGGGNNNYGGPMGANRMGGMNMSPWESQNPGGGQFGNNMRQGGGQMNAQAINLANNLLNNLFRNQNPPSLLDLPRGGGGMGNRNQRGGPMVSRGGGAGNRLNNRRGQGGGFQNRGATGSGPKPPPKQGGGGIRKQNAFDRAKKLLAKNANQNKKKEPTPGEKKIESPTKESPYASVPNDMFYCHLCKKHMWDANSFENHIKGRTHLMMREGIEESYRLKANMIRQEAKIAEQLKSIEFDRLKRMGKSKQRQLDYCTMCDLNFHGHISTHRKSEGHLQLKKFLHPKCIECNKEFATRIDYDTHLLSAEHLKKAAENNTKVGERKRQTLPISTEEEETRDLRLPQKRKKKPVKKEGEAADGEAKKEGAGDGEGAEGDEAEGEEAKEGEEAADETKEGDELNESQEEEEVALPVDPEDCILDFNDGDEIPSEVDTRLPKYNWQRAVGPGLISKLECYECSVCSKFFDTEVTAEIHSRTATHHRNFLKFINEKSSDTKIAQKRAAAALEENERKKRKVEEAEAPAAEGAAEETTEGAEGELYDPSEATGDDEDVEMVDDNAEGEGEGEGDEEAEAEVEEDGAGQDNGEEEMEAQEEEGQEGEQEPEPEPAPVQTPAPAEPAPPAKTPAKTPTKAAAPAAVASPAAAATSADASPSPAKKATPARAAAGAKATPQRQRARGRYNRY
Consider B16, for which the MAPPIT interaction score with Sid was -0.865; with Xbp1, -0.182.
